From PubChem BioAssay
Activity calls are given as the source filed them. Unless noted, the rule behind the calls is not given here.

What was measured:
[1] = HepG2 liver cancer cell viability effects, profiling panel, resazurin fluorescence, 24 h, PK04 Diversity Set (AID 1172); details: higher = more signal
[2] = basal S. cerevisiae growth modulation, no modifier, primary screen, OD600, strain BY4716, 24 h, basal condition (AID 1173); details: OD600, 24 h, higher = more signal, called active from +8 up or from −8 down
[3] = MM1S myeloma cell viability, profiling panel, resazurin fluorescence, basal, 24 h, PK04 Diversity Set (AID 1174); details: higher = more signal, called active from +8 up or from −8 down;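 note: MM1S multiple myeloma cell line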
[4] = biological target: Dihydroorotate dehydrogenase (quinone), mitochondrial (Plasmodium falciparum (isolate 3D7)) (UniProt Q08210); test: PfDHODH enzyme inhibitors, primary screen, biochemical, C-terminal His tag, absorbance 600 nm (AID 1175); details: DCIP absorbance 600 nm, higher = more signal, called active from +8 up or from −8 down;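 note: recombinant parasite enzyme with a five histidine tag at its C terminus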
[5] = P. aeruginosa biofilm formation inhibitors, primary screen, strain PAO1, LB-PBS medium, absorbance 600 nm (AID 1176); details: P. aeruginosa PAO1 growth/biofilm, A600, 12 h; higher = more signal
[6] = S. cerevisiae RM11-1a growth modifiers, primary screen, strain RM11-1a, OD600, basal, 24 h (AID 1177); details: OD600, 24 h, higher = more signal, called active from +8 up or from −8 down;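 note: cultures grown under basal conditions with no added stressor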
[7] = E. coli acrAB mutant growth effects, primary screen, E. coli filamentation inducers, strain DRC39, OD650, 24 h (AID 1178); details: higher = more signal, called active from +8 up or from −8 down;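 note: growth measured as culture turbidity by optical density at 650 nm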
[8] = E. coli acrAB mutant growth effects, primary screen, E. coli filamentation inducers, strain DRC39, OD650, 48 h (AID 1179);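 note: screen aims at cell division blockers that make cells filament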; details: E. coli DRC39 delta-acrAB growth, higher = more signal, called active from +8 up or from −8 down
[9] = RPMI8226 myeloma cell viability, profiling panel, resazurin fluorescence, basal, 24 h, PK04 Diversity Set (AID 1180); details: higher = more signal;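 note: RPMI8826 multiple myeloma cell line at 5000 cells per well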
[10] = biological target: E3 ubiquitin-protein ligase XIAP (Homo sapiens) (UniProt P98170); test: XIAP binders, primary screen, biophysical, small-molecule microarray, fluorescence 635 nm (AID 1181); details: small-molecule microarray binding, higher = more signal;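 note: score merges 667 nm emission and signal to noise over triplicate slides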
[11] = system: XIP peptide (Xip251-270) binding; test: small-molecule binders of XIP peptide, primary screen, biochemical, small-molecule microarray, fluorescence 635/667 nm, 0.1 µg/mL protein (AID 1182); details: fluorescent protein binding, 635 nm, higher = more signal, called active from +8 up or from −8 down
XIP peptide (Xip251-270) = test: small-molecule binders of XIP peptide, primary screen, biochemical, small-molecule microarray, fluorescence 635/667 nm, 0.5 µg/mL protein (AID 1183); details: small-molecule microarray binding, fluorescence 635 nm; higher = more signal
[12] = Plasmodium falciparum growth inhibition, primary screen, strain 3D7, DAPI fluorescence, 100 nL (AID 1184);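 note: parasites grown inside human red blood cells in medium with human serum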; details: P. falciparum 3D7 growth, 3 d, higher = more signal
[13] = biological target: Homeobox protein Hox-A13 (Mus musculus) (UniProt Q62424); test: inhibitors of HoxA13-DNA binding, primary screen, biochemical, fluorescence polarization, labeled oligonucleotide (AID 1185); details: 15 min, higher = more signal, called active from +8 up or from −8 down
[14] = inhibitors of hydroxyurea-induced Chk1 phosphorylation, primary screen, imaging, HeLa, phospho-Chk1 antibody, percent positive cells (AID 1186); details: hydroxyurea-induced phospho-Chk1 immunofluorescence imaging, higher = more signal
[15] = inhibitors of hydroxyurea-induced Chk1 phosphorylation, primary screen, imaging, HeLa, phospho-Chk1 nuclear intensity (AID 1187); details: hydroxyurea-induced phospho-Chk1 immunofluorescence imaging, higher = more signal

Sequence of Homeobox protein Hox-A13 (Mus musculus) (Q62424 whole entry, looked up): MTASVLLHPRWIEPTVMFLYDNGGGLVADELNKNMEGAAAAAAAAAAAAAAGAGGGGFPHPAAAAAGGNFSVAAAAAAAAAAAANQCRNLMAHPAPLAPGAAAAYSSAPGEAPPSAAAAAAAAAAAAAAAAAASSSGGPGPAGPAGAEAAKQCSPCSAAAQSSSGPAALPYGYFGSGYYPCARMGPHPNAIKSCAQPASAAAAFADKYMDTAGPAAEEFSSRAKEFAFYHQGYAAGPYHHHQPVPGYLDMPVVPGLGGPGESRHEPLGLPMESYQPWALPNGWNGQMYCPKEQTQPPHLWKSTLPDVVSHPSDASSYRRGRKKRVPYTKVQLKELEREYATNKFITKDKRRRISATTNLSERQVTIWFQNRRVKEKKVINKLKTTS
Sequence of E3 ubiquitin-protein ligase XIAP (Homo sapiens) (P98170 whole entry, looked up): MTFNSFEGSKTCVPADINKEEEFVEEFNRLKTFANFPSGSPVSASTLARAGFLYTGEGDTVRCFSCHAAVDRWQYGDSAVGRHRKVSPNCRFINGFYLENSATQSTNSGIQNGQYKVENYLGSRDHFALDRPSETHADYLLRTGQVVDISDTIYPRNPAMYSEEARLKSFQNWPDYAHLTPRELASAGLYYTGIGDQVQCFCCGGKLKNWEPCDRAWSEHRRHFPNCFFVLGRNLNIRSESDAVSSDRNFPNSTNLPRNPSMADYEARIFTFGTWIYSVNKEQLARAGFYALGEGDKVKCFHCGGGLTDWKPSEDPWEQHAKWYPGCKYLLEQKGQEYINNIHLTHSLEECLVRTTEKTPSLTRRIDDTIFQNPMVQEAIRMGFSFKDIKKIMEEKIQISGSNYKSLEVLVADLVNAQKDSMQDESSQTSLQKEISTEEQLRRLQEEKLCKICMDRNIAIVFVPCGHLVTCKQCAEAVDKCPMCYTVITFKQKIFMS
Sequence of Dihydroorotate dehydrogenase (quinone), mitochondrial (Plasmodium falciparum (isolate 3D7)) (Q08210 whole entry, looked up): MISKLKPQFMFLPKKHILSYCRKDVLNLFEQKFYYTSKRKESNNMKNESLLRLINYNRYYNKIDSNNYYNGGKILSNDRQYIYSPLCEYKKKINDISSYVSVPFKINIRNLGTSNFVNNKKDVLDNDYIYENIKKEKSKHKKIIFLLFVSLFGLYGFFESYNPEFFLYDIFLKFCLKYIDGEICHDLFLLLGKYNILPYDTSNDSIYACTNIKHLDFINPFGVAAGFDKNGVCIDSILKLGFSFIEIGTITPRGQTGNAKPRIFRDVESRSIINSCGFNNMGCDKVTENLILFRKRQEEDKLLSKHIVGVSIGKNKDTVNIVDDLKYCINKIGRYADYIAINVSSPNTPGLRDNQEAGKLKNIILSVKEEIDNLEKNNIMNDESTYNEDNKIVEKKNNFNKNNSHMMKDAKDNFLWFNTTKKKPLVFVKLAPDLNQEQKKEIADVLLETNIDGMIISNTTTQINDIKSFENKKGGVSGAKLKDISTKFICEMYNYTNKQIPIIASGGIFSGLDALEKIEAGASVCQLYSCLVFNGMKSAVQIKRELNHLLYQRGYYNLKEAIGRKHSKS

Row | SMILES | z-score [1] | z-score [2] | z-score [3] | composite z-score [4] | z-score [5] | z-score [6] | z-score [7] | z-score [8] | z-score [9] | composite z-score [10] | composite z-score [11] | composite z-score (XIP peptide (Xip251-270)) | z-score [12] | z-score [13] | z-score [14] | z-score [15]
1 | C=CCOC(=O)[C@H]1[C@@H]2C(=O)O[C@@H](c3ccccc3)[C@@H](c3ccccc3)N2[C@@H](c2ccc(OCCOC(=O)[C@H]3C[C@H]4C(=O)N[C@@H](CCCC[N+](C)(C)C)C(=O)N4[C@H]3c3cccc(OCCO)c3)cc2)[C@]12C(=O)Nc1ccc(I)cc12 | -0.346 | 1.44 (inactive) | -0.0145 (inactive) | -2.44 (inactive) | 4.03 (inactive) | 2.44 (inactive) | 0.186 (inactive) | 0.57 (inactive) | 0.208 | -0.0373 | 0.261 (inactive) | 0.617 | -1.87 | 1.47 (inactive) | -0.714 (inactive) | -0.783 (inactive)
2 | CN1C(=O)C2C(C1=O)C1C=C(c3ccc(CO)cc3)C2C(c2cccs2)N1Cc1cccc(OC(F)(F)F)c1 (configuration not stated) | -0.153 | -2.49 (inactive) | -2.06 (inactive) | -1.6 (inactive) | -0.387 (inactive) | 0.476 (inactive) | -0.383 (inactive) | -0.319 (inactive) | -1.08 | 0.214 | 0.94 (inactive) | 0.591 | -3.19 | -8.09 (active) | -0.384 (inactive) | -0.0226 (inactive)
3 | O=C1c2ccccc2[C@](Cc2ccccc2I)(C(=O)NCc2ccccc2)[C@H](c2ccc(CO)cc2)N1C1CCCCC1 | -0.176 | -0.453 (inactive) | 0.485 (inactive) | -0.567 (inactive) | 0.214 (inactive) | -0.871 (inactive) | 0.852 (inactive) | -0.14 (inactive) | 0.489 | 0.182 | 0.353 (inactive) | 0.713 | -1.34 | -2.27 (inactive) | -0.353 (inactive) | -0.12 (inactive)
4 | COc1cc(CO)cc(I)c1O[C@H]1C=C(C(=O)NCCO)C[C@@H](N(CC2CCCCC2)C(=O)c2ccc(C(F)(F)F)cc2)[C@@H]1O | 0.445 | -1.02 (inactive) | -0.327 (inactive) | 0.345 (inactive) | 0.425 (inactive) | 0.183 (inactive) | 0.342 (inactive) | 0.212 (inactive) | 0.508 | 0.0859 | -0.175 (inactive) | 0.516 | 1.09 | -6.43 (inactive) | -0.409 (inactive) | -0.884 (inactive)
5 | CC(C)N1CC=CC23O[C@@H]4C=CCCOC(=O)C4[C@H]2C(=O)N(CCO)[C@@H]3C1=O (some centres not stated) | 1.74 | -0.913 (inactive) | 0.839 (inactive) | -2.29 (inactive) | 0.525 (inactive) | -0.199 (inactive) | -0.141 (inactive) | -0.327 (inactive) | 0.475 | -0.251 | -0.3 (inactive) | 0.172 | -0.434 | -4.46 (inactive) | -0.494 (inactive) | -0.578 (inactive)
6 | CC1CC/C=C\[C@H]2OC34C=CCN(CCN5CCOCC5)C(=O)[C@H]3N(CCO)C(=O)[C@@H]4C2C(=O)O1 (some centres not stated) | 0.106 | -0.158 (inactive) | 0.322 (inactive) | -0.4 (inactive) | 0.826 (inactive) | -0.585 (inactive) | -0.0987 (inactive) | -0.557 (inactive) | 0.119 | -0.128 | 0.467 (inactive) | 0.829 | 0.055 | -5.81 (inactive) | 0.0898 (inactive) | 0.139 (inactive)
7 | Cc1ccc(S[C@]2(C(=O)NCc3ccccc3)CC(=O)N(C(C)C)[C@@H]2c2ccc(CO)cc2I)cc1 | 0.059 | -1.93 (inactive) | -1.63 (inactive) | -0.335 (inactive) | -0.0807 (inactive) | -0.964 (inactive) | 0.484 (inactive) | 0.329 (inactive) | -2.35 | -0.253 | 1.17 (inactive) | 0.809 | 0.257 | -2.88 (inactive) | 0.422 (inactive) | 0.953 (inactive)
8 | CN(C)C(=O)[C@@]1(Cc2ccccc2N=[N+]=[N-])COC(c2ccc(OCCCO)cc2)=N1 | 1.44 | -4.24 (inactive) | -0.0135 (inactive) | 0.369 (inactive) | -0.497 (inactive) | 0.481 (inactive) | 0.632 (inactive) | 1.42 (inactive) | 0.816 | 0.194 | 0.472 (inactive) | 0.605 | -1.8 | -5.84 (inactive) | -0.408 (inactive) | -0.362 (inactive)
9 | CN(C)CCCCNC(=O)[C@H]1C[C@H]2C(=O)N3CCC[C@H]3C(=O)N2[C@H]1c1ccc(O)cc1 | 0.769 | -0.659 (inactive) | 0.949 (inactive) | -0.884 (inactive) | 1.99 (inactive) | -0.35 (inactive) | -0.476 (inactive) | -0.565 (inactive) | -0.536 | -0.192 | -0.301 (inactive) | 0.538 | -1.25 | -0.12 (inactive) | 0.331 (inactive) | 0.513 (inactive)
10 | O=C(CS)NCCCCCCNC(=O)[C@H]1C[C@H]2C(=O)N[C@@H](Cc3ccccc3)C(=O)N2[C@H]1c1cccc(OCCO)c1 | -0.351 | 0.765 (inactive) | -0.453 (inactive) | -0.439 (inactive) | 0.889 (inactive) | 0.765 (inactive) | -0.0049 (inactive) | 0.57 (inactive) | -0.614 | 0.316 | 0.168 (inactive) | 0.825 | 0.107 | -1.03 (inactive) | -0.0078 (inactive) | 0.671 (inactive)
11 | CC(C)(C)OC(=O)CC[C@]1(C(=O)O)N=C(c2ccc(OCCCO)cc2)O[C@H]1c1ccccc1CN=[N+]=[N-] | 0.706 | -0.0245 (inactive) | 0.444 (inactive) | 0.209 (inactive) | -0.788 (inactive) | -0.165 (inactive) | 0.184 (inactive) | 1.25 (inactive) | 0.925 | -0.204 | 0.109 (inactive) | 0.405 | -0.711 | -4 (inactive) | -0.287 (inactive) | -0.499 (inactive)
12 | O=C(O)[C@H]1C[C@H]2C(=O)N3CCC[C@H]3C(=O)N2[C@H]1c1cccc(OCCO)c1 | 1.32 | -0.361 (inactive) | 0.209 (inactive) | -0.117 (inactive) | -0.695 (inactive) | 0.43 (inactive) | 0.481 (inactive) | 0.896 (inactive) | 0.268 | -0.0901 | 0.25 (inactive) | 0.335 | -0.0612 | -3.62 (inactive) | -0.217 (inactive) | 0.0679 (inactive)
13 | COCCCNC(=O)[C@]1(Cc2ccccc2N=[N+]=[N-])N=C(c2ccc(OCCCO)cc2)O[C@@H]1c1ccccc1N=[N+]=[N-] | -2.52 | 0.298 (inactive) | -3 (inactive) | -0.282 (inactive) | 1.07 (inactive) | 0.315 (inactive) | 0.342 (inactive) | -0.435 (inactive) | -2.76 | -0.0332 | -0.207 (inactive) | 0.538 | -2.11 | -1.51 (inactive) | -0.553 (inactive) | -0.627 (inactive)
14 | NC(=O)NCC#Cc1ccc2c(c1)[C@]1(C(=O)N2)[C@H](c2ccc(O)cc2)N2[C@H](c3ccccc3)[C@H](c3ccccc3)OC(=O)[C@H]2[C@@H]1C(=O)Nc1nc2ccccc2s1 | 0.971 | 3.54 (inactive) | 0.972 (inactive) | -0.579 (inactive) | 4.48 (inactive) | 5.85 (inactive) | 1.04 (inactive) | 1.19 (inactive) | 0.388 | 0.591 | 0.541 (inactive) | 0.453 | 0.364 | 0.608 (inactive) | -0.275 (inactive) | 0.0338 (inactive)
15 | COC(=O)C[C@H]1O[C@]2(C(=O)N(C)c3ccccc32)[C@@H](C)[C@@H]1[Si](C)(C)c1ccc(C)cc1 | -0.501 | -2.64 (inactive) | 1.47 (inactive) | 0.0559 (inactive) | -0.884 (inactive) | 0.155 (inactive) | 1.37 (inactive) | -0.466 (inactive) | 0.789 | -0.0172 | 0.611 (inactive) | 0.336 | -2.09 | -5.95 (inactive) | 0.0207 (inactive) | 0.0333 (inactive)
16 | CCCC[C@@H]1C[C@H]1[C@@H](NC(=O)c1cccnc1)c1ccc(-c2ccccc2)cc1 | 1.6 | -3.34 (inactive) | 1.1 (inactive) | -0.106 (inactive) | -0.0982 (inactive) | -0.402 (inactive) | -0.88 (inactive) | -0.762 (inactive) | 2.9 | 0.0302 | -0.414 (inactive) | -0.0356 | -0.814 | -3.43 (inactive) | 0.577 (inactive) | 0.452 (inactive)
17 | CCOC(=O)C[C@H]1[C@H](OC(=O)c2ccccc2-c2ccccc2)[C@@H](NC(=O)c2ccc3ccccc3n2)c2cc(OCCCO)ccc2N1C(=O)c1ccc2ccccc2n1 | 0.922 | -1.08 (inactive) | 0.833 (inactive) | -0.431 (inactive) | 0.719 (inactive) | -0.344 (inactive) | 1.33 (inactive) | 1.21 (inactive) | -0.19 | -0.162 | 0.123 (inactive) | 0.309 | -0.456 | -1.53 (inactive) | -0.492 (inactive) | -0.588 (inactive)
